The list is not random: actives were taken first. Their share in the collection is about 32%.
CYP2C19 inhib: inhibitors of human CYP2C19; P33261; CYP2C19 Supersomes, luciferin-H EGE luminescence, 30 min; inhibition, % at 5 µM; 96,000 compounds, 21% hits; AID 778;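 active = CYP2C19 inhibition above a set limit at 5 µM in the primary screen, cut at about 50% in these data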
Target sequence (P33261 whole entry, looked up): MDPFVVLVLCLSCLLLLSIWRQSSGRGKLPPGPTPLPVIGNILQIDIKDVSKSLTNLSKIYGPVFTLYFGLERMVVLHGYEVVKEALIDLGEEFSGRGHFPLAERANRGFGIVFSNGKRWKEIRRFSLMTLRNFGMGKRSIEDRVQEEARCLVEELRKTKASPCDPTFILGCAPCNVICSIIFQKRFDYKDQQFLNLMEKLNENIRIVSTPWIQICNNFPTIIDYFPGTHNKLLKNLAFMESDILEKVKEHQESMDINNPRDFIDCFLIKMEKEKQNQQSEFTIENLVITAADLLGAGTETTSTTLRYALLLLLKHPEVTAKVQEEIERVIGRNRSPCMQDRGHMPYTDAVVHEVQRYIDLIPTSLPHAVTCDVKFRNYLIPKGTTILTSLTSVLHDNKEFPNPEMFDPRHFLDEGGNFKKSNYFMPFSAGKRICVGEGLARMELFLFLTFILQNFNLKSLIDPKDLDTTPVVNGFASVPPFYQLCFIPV
CYP2C19 activ: activators of human cytochrome P450 2C19; P33261; recombinant CYP2C19, luciferin-H EGE luminescence; stronger effect = higher value; 0 = fully inhibited enzyme, 1 = untreated enzyme; activation factor at 5 µM; 96,000 tested, under 10 active; AID 1025;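 active = activation factor of at least 2 at 5 µM in the primary screen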
PostGolgi yeast: growth inhibition of a yeast mutant, post-Golgi transport screen. post-Golgi transport phenotypic cell assay. inhibition, % at 10 µM. 98,000 compounds, 0.9% hits;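 also: yeast cells grown in 1536-well plates; yeast grown about 18 h at 30C before absorbance read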
CYP2C9 act: increases human cytochrome P450 2C9 activity | activation factor at 5 µM | recombinant CYP2C9, luciferin-H conversion, luminescence; stronger effect = higher value; factor 1 = untreated enzyme, 0 = blocked | AID 1024 | P11712 | 96,000 compounds, 1.4% hits;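 active = activation factor of 2 or more for CYP2C9 at a 5 µM dose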
PostGolgi ctrl: growth of the yeast control strain, post-Golgi counter-screen; efflux-deficient yeast background strain, growth absorbance A615, 16 h; inhibition, % at 10 µM; 98,000 compounds, 5% hits
CYP2C9 inh: blocks human cytochrome P450 2C9; P11712; CYP2C9 Supersomes, luciferin-H conversion, luminescence; inhibition, % at 5 µM; 96,000 compounds, 20% hits;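 active = blocking of liver enzyme CYP2C9 beyond about 50% at 5 µM, limit read from the data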
Of the large screens only hits and unclear results are named; the others gave an inactive call. Rule as the data show it, unless noted: active = inhibition above about 30%; inactive = the rest.

CC(=O)Nc1ccc(S(=O)(=O)NC2(C(F)(F)F)N=C(c3ccccc3)NC2=O)cc1 (stereo not given)	none
CCOc1cc(C2C(C(=O)OCC(C)C)=C(C)N=C3SCCC(=O)N32)ccc1OC(C)=O (stereo not given)	CYP2C19 inhib 52
O=C(NNC(=O)c1ccccc1Br)c1ccc(SCC2CCCO2)c([N+](=O)[O-])c1 (stereo not given)	CYP2C9 inh 61.9
O=[N+]([O-])c1ccc(N2CCC(=NOCc3ccc(Cl)cc3)CC2)cc1	none
Cn1c(=O)n(CC(=O)NCc2cccnc2)c2ccccc21	none
CCN(CC)c1ccc(NC(=O)C2CCCN(S(=O)(=O)c3cccnc3)C2)c(C)c1 (stereo not given)	none
O=C1N/C(=C/c2cccn2-c2ccc(F)cc2)C(=O)N1Cc1ccccc1	none
O=C(NCc1ccccc1Cl)C1CCCN(S(=O)(=O)c2cnc[nH]2)C1 (stereo not given)	CYP2C19 inhib 95.6, CYP2C9 inh 91.7
O=C(CCN1C(=O)COc2ccccc21)NCCCN1CCc2ccccc2C1	none
COC(=O)C1=C(CN2CCCc3ccccc32)NC(=O)NC1c1ccc(F)cc1 (stereo not given)	CYP2C19 inhib 72.3
COC(=O)C1C(=O)NC(SC)=C(C#N)C1c1ccccc1F (stereo not given)	none (no result: CYP2C19 inhib, CYP2C19 activ, CYP2C9 act, CYP2C9 inh)
CCC(=O)N1CCc2cc(Br)cc(S(=O)(=O)NCC3CCCN3CC)c21 (stereo not given)	none
FC(F)(F)c1ccc(Sc2nnc(-c3cccs3)n2CC2CCCO2)nc1 (stereo not given)	CYP2C19 inhib 91, CYP2C9 inh 52
CCC(=O)Nc1ccccc1C(=O)OCC(=O)c1cccc2ccccc12	CYP2C9 inh 73
Cc1c(C(=O)Nc2ccncc2)oc2ccccc12	CYP2C19 inhib 98, CYP2C9 inh 53
c1ccc2[nH]c(SCc3cscn3)nc2c1	CYP2C19 inhib 91
Cc1ccc2cc(C(c3nnnn3C3CCCC3)N3CCOCC3)c(=O)[nH]c2c1C (stereo not given)	none
COC(=O)c1ccc(CSc2nc(C(F)(F)F)c3c(c2C#N)CCC3)o1	CYP2C19 inhib 78
CC1CCCCC12NC(=O)N(CC(=O)c1ccc[nH]1)C2=O (stereo not given)	none
Cc1cc(C)nc(-n2nc(C)c(C3(O)C(=O)Nc4ccccc43)c2N)n1 (stereo not given)	none
CN(C)c1ccc(/C=C/C(=O)c2cccc(Br)c2)cc1	CYP2C19 inhib 93
CCc1ccc(C2CC(c3ccc(F)cc3)Nc3nc(N)nn32)cc1 (stereo not given)	CYP2C19 inhib 50.6
Cn1nnc2cc(C(=O)NC3CCCCC3)ccc21	none
O=c1[nH]c(CN2CCN(Cc3ccc4c(c3)OCO4)CC2)nc2sc3c(c12)CCC3	none (no result: PostGolgi yeast, PostGolgi ctrl)
Cc1[nH]c2ccc(-c3nnc(SCC(=O)NCc4ccco4)n3Cc3ccccc3)cc2c1C	CYP2C9 inh 66
CCOC(=O)C1CCCN(S(=O)(=O)c2ccc(Br)c(OC)c2)C1 (stereo not given)	CYP2C19 inhib 70.7
Cc1cc(C)n(S(=O)(=O)c2ccc(C)c(C)c2C)n1	CYP2C9 act 3.7
CC(C)Cn1c(SCC(=O)NCc2ccc(Cl)cc2)nnc1-c1cccc(S(=O)(=O)N2CCOCC2)c1	CYP2C9 inh 61
COC(=O)c1cccc(NC(=O)c2cccnc2)c1	none
CN(C)C/C(Cl)=C(\Cl)c1ccccc1	CYP2C19 inhib 57
CCC(=O)N(CCC(c1ccco1)c1ccccc1OC)Cc1cccs1 (stereo not given)	CYP2C19 inhib 96.2, CYP2C9 inh 95.9
O=C(/C=C/c1ccccc1)NC(NC(=S)Nc1cccc(Cl)c1)C(Cl)(Cl)Cl (stereo not given)	CYP2C9 inh 77
O=C(NCCN1CCN(Cc2ccccc2Cl)CC1)Nc1ccccc1	none
O=C(Cn1nnc(-c2ccncc2)n1)N(C1CCCCC1)C1CCCCC1	CYP2C19 inhib 87.3, CYP2C9 inh 87.4
COC(=O)c1ccccc1NC(=O)c1ccc2c(c1)OCCO2	none
O=C(CN1C(=O)CSC1=O)Nc1ccc(N2CCOCC2)cc1	none
COc1ccccc1OCC(=O)NCCc1nc2ccccc2[nH]1	none
Oc1ccc2ccccc2c1C=Nc1cc(C(F)(F)F)ccc1N1CCCC1	none
COC(=O)C1C(C(C)C)N(c2ccccc2)OC1(C)O (stereo not given)	CYP2C19 inhib 56
Cc1ccc(-c2nnn(CC(=O)N3CCN(c4ccccc4)CC3)n2)o1	none
O=c1c2[nH]c3ccccc3c2ncn1CCN1CCNCC1	none

Compound activity from PubChem BioAssay.
